The results in this text go back to PubChem BioAssay (NCATS).

The structures appear in SMILES notation. Values without a mark were called inactive. The rule behind the calls is not given here.
Potency is the fitted concentration of half-maximal effect.

The subject of the experiment is HIV-1 nucleocapsid protein NCp7 (binding to TG oligonucleotide). As to the kind of experiment: HIV Nucleocapsid (AID 346).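 Note: potency is for inhibitors that block NC binding and lower polarization.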 The conditions noted are these: HIV-1 NC / fluorescein-TGTGTGTG probe, fluorescence polarization. The essentials:
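10 nM TG4xF probe with 100 nM nucleocapsid protein in high-salt Hepes pH 7.5 (250mM NaCl) containing 1uM ZnCl2 and reducing agents. Compound inhibition of binding was read as fluorescein polarization after 1 hr at room temperature.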
On the technique in general: Polarisation of emitted light reports the rotation of a fluorescent probe.
On to `FC(F)(F)c1ccccc1-c1cncnc1-n1ccnc1`, for which the Potency is above 20 µM.

With `CS(=O)(=O)Nc1cccc(-c2ccc3ncnc(N4CCNCC4)c3c2)c1`, the Potency was above 20 µM.

In the case of `CS(=O)(=O)N1CCC[C@@]2(CCN(C(=O)Nc3cccc(F)c3)C2)C1`, the Potency was above 20 µM.

As to `COCC(=O)N1CCC2(CC1)CCN(c1ccncc1)CC2`, the Potency is above 20 µM.

In the case of `COc1ccccc1-c1nccc(Nc2ccc(F)cc2)n1`, the Potency was above 20 µM.

In the case of `CN1CC[C@@]2(CCCN(C(=O)c3cccc(F)c3)C2)C1`, the Potency was above 20 µM.

As to `Cc1cnc(CNc2ccnc(-c3ccccc3Cl)n2)cn1`, the Potency is above 20 µM.

For the compound `COCCNc1ncnc2ccc(-c3cccnc3)cc12`, the Potency was above 20 µM.

Take `COc1ccc2[nH]cc(CCNc3ncnc4ccc(-c5ccccc5CN(C)C)cc34)c2c1`: the Potency was above 20 µM.

Turning to `COc1ccc(-n2c(=O)c(-c3cccs3)nc3cnc(N(C)C)nc32)cc1`, the Potency is above 4 µM.

With `COc1cccc(Nc2ncc3ncc(=O)n(CCc4ccccc4)c3n2)c1`, the Potency is above 4 µM.

In the case of `COCC(=O)N1CCC[C@@]2(CCN(C(c3ccccc3)c3ccccc3)C2)C1`, the Potency was above 20 µM.

For the compound `CC(=O)N1CCC[C@@]2(CCN(C(=O)Nc3cccc(C#N)c3)C2)C1`, the Potency was above 20 µM.

`COc1ccc(CNc2ccnc(-c3ccoc3)n2)c(OC)c1`: the Potency was above 20 µM.

On to `COc1ccc(-c2nc3cnc(N4CCNCC4)nc3n(C3CC3)c2=O)cc1`, for which the Potency was above 20 µM.

As for `CN(C)c1ncc2nc(-c3ccc(Cl)cc3)c(=O)n(Cc3cccs3)c2n1`, the Potency is above 4 µM.

Turning to `COc1ccc(C(=O)N2CCC[C@@]3(CCN(c4ccccc4)C3)C2)cc1`, the Potency is above 20 µM.

Turning to `N#CCCn1c(=O)c(-c2ccc(Cl)cc2)nc2cnc(Oc3ccccc3)nc21`, the Potency is above 20 µM.

Take `CCNc1ncc2nc(-c3cc(F)cc(F)c3)c(=O)n(Cc3ccc(F)cc3)c2n1`: the Potency was above 4 µM.

For `COc1ccc(C(=O)N2CCC3(CC2)CCN(c2ccccn2)CC3)cc1`, the Potency is above 20 µM.

Turning to `COc1ccc(C(=O)N2CCC[C@@]3(CCN(C)C3)C2)cc1`, the Potency was above 20 µM.

As to `COCCNc1nc(-c2cccc(NS(C)(=O)=O)c2)nc2ccccc12`, the Potency is above 20 µM.

As to `O=c1c(-c2ccc(F)cc2)nc2cnc(N3CCOCC3)nc2n1C[C@H]1CCCO1`, the Potency was above 20 µM.

With `CC(=O)NCCNc1ncncc1-c1ccccc1C(F)(F)F`, the Potency is above 20 µM.

In the case of `COc1ccccc1-c1nccc(NCc2ccccc2)n1`, the Potency is above 20 µM.

With `Cc1cnc(CNc2ccnc(-c3ccoc3)n2)cn1`, the Potency was above 20 µM.

Turning to `COCCNc1cc(-c2c(C)noc2C)ncn1`, the Potency is above 20 µM.

Turning to `COc1ccccc1CNc1nc(-c2ccc(N(C)C)cc2)nc2ccccc12`, the Potency was above 20 µM.

For the compound `CN(C)c1ccc(-c2nc(-n3ccnc3)c3ccccc3n2)cc1`, the Potency was above 20 µM.

For `O=c1c(-c2ccccc2)nc2cnc(Oc3ccccc3)nc2n1C[C@H]1CCCO1`, the Potency is above 20 µM.

With `COCCn1c(=O)cnc2cnc(N3CCNCC3)nc21`, the Potency is above 20 µM.

Consider `N#Cc1ccc(CN2CCCC3(CCN(C(=O)c4cccc(F)c4)CC3)C2)cc1`, for which the Potency was above 20 µM.

In the case of `CC(=O)N1CCC2(CC1)CCN(C(c1ccccc1)c1ccccc1)CC2`, the Potency is above 20 µM.

For `Cc1noc(C)c1-c1nc(NCc2ccccc2)c2ccccc2n1`, the Potency was above 20 µM.

Regarding `COc1ccccc1-c1nc(NCc2ccccc2)c2ccccc2n1`, the Potency was above 20 µM.

As for `COCCn1c(=O)c(CCc2ccccc2)nc2cnc(N3CCOCC3)nc21`, the Potency was above 20 µM.

As for `CCNc1ncc2nc(-c3ccc(OC)cc3)c(=O)n(CCc3ccccc3)c2n1`, the Potency was above 4 µM.

Turning to `COc1ccc(-n2c(=O)c(CCc3ccccc3)nc3cnc(N4CCN(C)CC4)nc32)cc1`, the Potency is above 20 µM.

On to `COc1ccc(NC(=O)N2CC[C@@]3(CCCN(C(C)=O)C3)C2)cc1`, for which the Potency is above 20 µM.

With `O=C(c1csnn1)N1CCC2(CCCN(c3ncccn3)C2)CC1`, the Potency is above 20 µM.
